Assay results from PubChem BioAssay (NCATS).
Activity calls are given as the source filed them. Calls come from the whole dose curve.

The molecules below were run against Tumor susceptibility gene 101 protein (Homo sapiens) (UniProt Q99816) (assay: qHTS Validation Assay for Iinhibitors of HIV-1 Budding by Blocking the Interaction of PTAP/TSG101 (AID 485342)). Conditions: TSG101-PTAP binding, fluorescence polarization, 4-point titration; series mostly up to 115 µM.
Tumor susceptibility gene 101 protein (Homo sapiens), sequence (Q99816 whole entry, looked up): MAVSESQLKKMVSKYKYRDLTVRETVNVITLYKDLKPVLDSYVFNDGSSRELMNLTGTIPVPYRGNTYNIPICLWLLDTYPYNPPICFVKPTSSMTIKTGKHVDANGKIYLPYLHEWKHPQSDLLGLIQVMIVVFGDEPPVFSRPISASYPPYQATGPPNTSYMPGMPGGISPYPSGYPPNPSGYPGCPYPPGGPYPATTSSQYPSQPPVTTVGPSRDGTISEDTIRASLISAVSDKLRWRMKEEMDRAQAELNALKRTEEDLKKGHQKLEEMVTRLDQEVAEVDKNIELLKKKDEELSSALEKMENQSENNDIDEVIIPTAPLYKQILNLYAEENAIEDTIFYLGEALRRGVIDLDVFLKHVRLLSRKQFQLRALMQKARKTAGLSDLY
Text: NIH Molecular Libraries Probe Production Network [MLPCN]
NIH Chemical Genomics Center [NCGC]
PI Name: Dr. Eric Freed, NCI
Stages of the HIV-1 replication cycle, specifically virus assembly and release, provide underexploited targets for the development of novel antiviral inhibitors. The late stages of HIV-1 replication are mediated by the Gag precursor protein, Pr55Gag. Expression of Pr55Gag is both necessary and sufficient for the production of virus-like particles from Gag-expressing cells. The Gag protein hijacks key host proteins involved in endocytic machinery of the host cell to promote endosomal processing and viral budding. The budding process requires a direct interaction between a […] (PTAP) motif in the p6 domain of Gag and the cellular endosomal sorting protein known as Tsg101. In this way, the Gag PTAP motif promotes the host cells to recruit viral particles to the plasma membrane where the new viral particles are released, effectively turning the host cells into viral factories. A fluorescence anisotropy assay has been developed to quantitatively measure the PTAP-Tsg101 interaction which can be used to screen for inhibitors of this interaction.
NCGC Assay Protocol Summary:
Two uL of the Tsg101 binding domain in buffer (10 mM HEPES pH 7.5; 0.15 M NaCl, 0.01% Tween 20; 3 mM EDTA;0.1 mM TCEP) was dispensed into Greiner black MB 1536-well plates (final concentration 10 uM). Then, 23 nL of compounds or DMSO were delivered to each well using a pin tool. Finally, 2 uL of a FITC-labeled peptide containing the PTAP motif (1) in the same buffer was dispensed (50 nM final concentration) and the binding was allowed to proceed for 20 min. at r.t. Fluorescent polarization was determined using FITC excitation and polarized emission filters on a Perkin Elmer Viewlux.
Keywords: Tsg101, PTAP, Gag, HIV, fluorescent polarization, MLSMR, MLPCN, NIH Roadmap, qHTS, NCGC
`CN1CCc2cccc(Cl)c2CC1` was tested, and the outcome was “inactive”. `NC(=O)c1ccc(OCC(O)CN2CC=C(c3ccc(F)cc3)CC2)cc1` (stereo not given) was tested, and the outcome was “inactive”. In the case of `N[C@@H](Cn1ccc(=O)[nH]c1=O)C(=O)O`, the outcome was “inactive”. For `CC(N)Cc1c[nH]c2ccc(OCc3cccs3)cc12` (stereo not given), the outcome was “inactive”. `C#CCN[C@H](C)Cc1ccccc1` was tested, and the outcome was “inactive”. For `O=S1(=O)N(CCN2CC=C(c3c[nH]c4cc(F)ccc34)CC2)c2cccc3c2N1CCC3`, the outcome was “inactive”. For `C[N+]1(C)C2CCC1CC(OC(=O)c1c[nH]c3ccccc13)C2` (stereo not given), the outcome was “inactive”. `CC12NC(Cc3ccccc31)c1ccccc12` (stereo not given) was tested, and the outcome was “inactive”. With `CP(=O)(O)C1=CCNCC1` the outcome was “inactive”. In the case of `C[C@@H]1O[C@@H](O[C@H]2C[C@@H](O)[C@]3(CO)[C@@H]4C(CC[C@]3(O)C2)[C@@]2(O)CC[C@H]([C@@H]3COC(=O)C3)[C@@]2(C)C[C@H]4O)[C@H](O)[C@H](O)[C@H]1O` (stereo not given in full), the outcome was “inactive”. For `O=c1c2ccccc2[se]n1-c1ccccc1`, the outcome was “inactive”. For `NC(=O)CI`, the outcome was “inactive”. In the case of `Oc1ccc2c3c1O[C@H]1c4oc5ccccc5c4C[C@@]4(O)C(C2)N(CC2CC2)CCC314` (stereo not given in full), the outcome was “inactive”. With `N[C@@H](Cn1oc(=O)[nH]c1=O)C(=O)O` the outcome was “inactive”. `Clc1ccc(N2CC3CCC(C2)N3)nn1` was tested, and the outcome was “inactive”. With `CN1CC[C@@]2(C)c3cc(O)ccc3N(C)C12` (stereo not given in full) the outcome was “inactive”. For `CC(=O)OCC1=C(C(=O)O)N2C(=O)[C@@H](NC(=O)CCC[C@@H](N)C(=O)O)[C@H]2SC1`, the outcome was “inactive”. With `CN1CC[C@@]2(C)c3cc(OC(=O)Nc4ccccc4)ccc3N(C)[C@@H]12` the outcome was “inactive”. With `C[C@H](N)CN1CCc2ccc(Br)cc21` the outcome was “inactive”. For `O=C1CC[C@@]2(O)C3Cc4ccc(O)c5c4C2(CCN3CC2CC2)[C@H]1O5` (stereo not given in full), the outcome was “inactive”. With `CCCn1c(=O)c2[nH]c(C3CCCC3)nc2n(CCCOC(=O)c2ccc(S(=O)(=O)F)cc2)c1=O` the outcome was “inactive”. In the case of `Cc1c2ccncc2c(C)c2c1[nH]c1ccccc12`, the outcome was “inactive”. In the case of `NC(C(=O)O)c1cc(=O)[nH]o1` (stereo not given), the outcome was “inactive”. For `Cc1sc2ccccc2c1CC1=NCCN1`, the outcome was “inactive”. In the case of `CN1CCc2cc(O)cc3c2[C@H]1Cc1ccc(O)c(O)c1-3`, the outcome was “inactive”. For `N#CCCN`, the outcome was “inactive”. For `C=CCN1CC[C@]23c4c5ccc(O)c4O[C@@H]2/C(=N/N=C2\CC[C@@]4(O)C6Cc7ccc(O)c8c7[C@@]4(CCN6CC=C)[C@@H]2O8)CC[C@@]3(O)C1C5`, the outcome was “inactive”. With `C=CCN1CC[C@]23c4c5ccc(O)c4O[C@H]2/C(=N/NC(=O)c2ccccc2)CC[C@@]3(O)[C@H]1C5` the outcome was “inactive”. `COc1ccc2c(c1)c(CCN1CCOCC1)c(C)n2C(=O)c1cccc(Cl)c1Cl` was tested, and the outcome was “inactive”. With `CN(C(=O)Cc1ccc(Cl)c(Cl)c1)C(CN1CCCC1)c1cccc(OCC(=O)O)c1` (stereo not given) the outcome was “inactive”. For `NCC(CP(=O)(O)O)c1ccc(Cl)cc1` (stereo not given), the outcome was “inactive”. For `CCCC[N+]1(C)C2CC(OC(=O)[C@H](CO)c3ccccc3)CC1C1OC12` (stereo not given in full), the outcome was “inactive”. In the case of `CCS(=O)(=O)Nc1cccc(C(=C2CCCCC2)c2cnc[nH]2)c1`, the outcome was “inactive”. For `C[N+]1(C)CCN(c2ccccc2)CC1`, the outcome was “inactive”. With `O=C(O)c1cc[c]([Hg][Cl])cc1` the outcome was “inactive”. With `CCCN(CCC)CCc1c[nH]c2ccc(C(N)=O)cc12` the outcome was “inactive”. In the case of `CCCN1CC[C@@H]2c3cc(O)ccc3CC[C@@H]21`, the outcome was “inactive”. With `CO[C@H]1CC=C2CCN3CCC4=C(CC(=O)OC4)[C@]23C1` the outcome was “inactive”. With `NC(=O)c1cc(N2CC2)c([N+](=O)[O-])cc1[N+](=O)[O-]` the outcome was “inactive”. `NC(N)=Nc1ccc2[nH]c3c(c2c1)C[C@@]1(O)[C@H]2Cc4ccc(O)c5c4[C@@]1(CCN2CC1CC1)[C@H]3O5` was tested, and the outcome was “inactive”.
